Source: PubChem BioAssay (several laboratories)
KKLEB cytotox – cytotoxicity in KKLEB CF airway cells, primary screen, cytotoxicity control for CF NF-kB inhibitor project, cell-based, uHTS, fluorescence assay plates; KKLEB CF airway cells viability, ATPlite luminescence, overnight; hits give low values; cells stimulated with P. aeruginosa culture filtrate; activity change (cytotoxicity), % at 5 µM; hit rate 0.36% among 360,000; AID 602141, 2011;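 active = corrected activity change at or below -50% at 5 µM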
CF NFkB inh – inhibitors of PAF-induced NF-kB signaling, primary screen, cell-based, GFP fluorescence, uHTS; KKLEB NF-kB-GFP reporter, GFP fluorescence overnight; inhibition, % at 5 µM; hit rate 0.86% among 360,000;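 active = at least 50% inhibition at 5 µM, scaled per plate between neutral and stimulator controls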;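 also: PAF is a Pseudomonas aeruginosa culture filtrate used as stimulus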
Peg3 promoter – Peg3 promoter-driven luciferase inhibitors, primary screen, cell-based, HeLa, luciferase luminescence. inhibition, % at 20 µM. AID 588405, 2011. hit rate 1.7% among 360,000. HeLa PEG-Prom luciferase reporter, overnight;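 active = inhibition of at least 50% at 20 µM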
Shn3 inh set2 – reduction of Shn3 3'UTR firefly luciferase signal, primary screen, Schnurri-3 inhibitor project, cell-based, Clone20 osteoblasts, set 2. Clone20 osteoblast Shn3 3'UTR firefly luciferase, 24 h. inhibition, % at 12.5 µM. hit rate 0.52% among 360,000;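 active = mean inhibition of at least 75% with every replicate also reaching 75%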
HIF-2a inh – HIF-2a reporter inhibitors, primary screen, luminescence, 786-0 RCC cells | inhibition, % at 18.8 µM | 786-0 RCC cells HIF-2a reporter, luciferase luminescence, overnight | hit rate 0.72% among 360,000 | AID 624352, 2012;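 active = inhibition of the luminescence signal of 40% or more relative to plate controls, in a single-dose primary screen at 18.75 µM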
TRPM1 prom inh – inhibitors of MITF-dependent TRPM1 promoter reporter, primary screen, cell-based, SK-MEL-5, single point, luciferase; SK-MEL-5 TRPM1 promoter luciferase, 24 h; inhibition, % at 12.5 µM; hit rate 0.83% among 330,000; AID 488899, 2010;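 active = mean inhibition across replicates of 60% or more, whatever share of single replicates reaches that level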
Mdm2 MdmX conf – retested Mdm2-MdmX interaction blockers, confirmation, cell-based, luminescence, single concentration, set 2; SaOS-2 split-luciferase Mdm2/MdmX complementation; shares compounds with HIF-2a inh; hit rate 99% among 740; inhibition, % at 8 µM;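 active = mean inhibition of the luminescence signal across two replicates at or above 26 percent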
Target sequence (O15151 whole entry, looked up): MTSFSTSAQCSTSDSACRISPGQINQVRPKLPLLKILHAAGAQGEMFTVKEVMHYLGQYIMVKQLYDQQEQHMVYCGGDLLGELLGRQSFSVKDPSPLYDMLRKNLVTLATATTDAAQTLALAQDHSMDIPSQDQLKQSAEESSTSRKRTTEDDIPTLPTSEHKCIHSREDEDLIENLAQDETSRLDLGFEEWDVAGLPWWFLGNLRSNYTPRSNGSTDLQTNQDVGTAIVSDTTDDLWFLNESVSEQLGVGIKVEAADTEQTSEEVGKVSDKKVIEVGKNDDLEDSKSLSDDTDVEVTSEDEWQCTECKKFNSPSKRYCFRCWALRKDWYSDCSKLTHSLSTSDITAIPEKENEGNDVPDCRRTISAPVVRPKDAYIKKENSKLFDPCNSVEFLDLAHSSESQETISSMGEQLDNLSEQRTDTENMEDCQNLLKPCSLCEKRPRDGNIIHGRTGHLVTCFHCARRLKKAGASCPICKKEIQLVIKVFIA
Target sequence (Q00987 whole entry, looked up): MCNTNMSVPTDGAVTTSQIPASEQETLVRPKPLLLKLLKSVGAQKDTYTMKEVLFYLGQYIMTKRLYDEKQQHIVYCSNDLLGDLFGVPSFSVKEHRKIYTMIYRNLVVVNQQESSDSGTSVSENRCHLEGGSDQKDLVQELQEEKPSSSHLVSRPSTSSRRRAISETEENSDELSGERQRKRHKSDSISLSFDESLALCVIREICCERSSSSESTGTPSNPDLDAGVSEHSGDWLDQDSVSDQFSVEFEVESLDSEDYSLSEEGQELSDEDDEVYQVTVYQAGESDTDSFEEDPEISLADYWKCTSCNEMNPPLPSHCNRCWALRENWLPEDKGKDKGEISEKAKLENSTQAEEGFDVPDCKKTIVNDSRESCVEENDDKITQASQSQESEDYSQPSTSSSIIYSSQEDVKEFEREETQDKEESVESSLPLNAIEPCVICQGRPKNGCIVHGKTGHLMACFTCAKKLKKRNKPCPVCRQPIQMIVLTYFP
HIF-2a inh conf – HIF-2a reporter inhibitor retest, confirmation, luminescence, 786-0 RCC cells; shares compounds with HIF-2a inh; HIF-2a luciferase reporter luminescence, overnight; inhibition, % at 18.8 µM; hit rate 56% among 1,800;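 active = mean inhibition across four replicates of at least 40 percent at the single tested concentration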
HIF-1a cs – HIF-1a luciferase reporter signal reduction – MiaPaCa-2 cells, single concentration, counter-screen for HIF-2a inhibitor project, confirmation; shares compounds with HIF-2a inh; MiaPaCa-2 HIF-1a luciferase reporter, desferoxamine, overnight; inhibition, % at 18.8 µM; hit rate 72% among 1,800;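 active = mean inhibition of the reporter signal across four replicates at the single tested dose of 50% or more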
Numbers stand for hits; 0 = inactive; - = no result shown. Sampled rows, rich in hits. Any-hit rate of the full collection: about 2.8%.

SMILES	KKLEB cytotox	CF NFkB inh	Peg3 promoter	Shn3 inh set2	HIF-2a inh	TRPM1 prom inh	HIF-2a inh conf	HIF-1a cs	others
COc1ccc(CC(N)c2csc(NC(=O)c3cccs3)n2)cc1 (stereo not drawn)	0	0	0	0	0	-	-	-
CC1CCC(C(C)C)C(OC(=O)Cn2c(-c3ccc(F)cc3)[n+](C)c3ccccc32)C1 (stereo not drawn)	-54	0	62	0	0	80	-	-	Mdm2 MdmX conf=99
CCCn1c(N2CCC(Cc3ccccc3)CC2)nc2c1c(=O)[nH]c(=O)n2C	0	0	0	0	0	0	-	-
N#CCC(=O)N/N=C\c1cccc(OC/C=C/c2ccccc2)c1	0	0	52	0	64	0	71	0
CCc1cccc(CC)c1NC(=O)CN1CCc2cc(OC)c(OC)cc2C1	0	0	0	0	0	0	-	-
C/C(=N\N=C(/N)c1nonc1N)c1ccc2c(c1)OCO2	0	0	0	0	0	0	-	-
Cc1ccc(-c2cc(C(=O)N3CC(C)CC(C)C3)c3ccccc3n2)o1 (stereo not drawn)	0	0	0	0	44	0	0	0
COc1ccc(C)cc1Nc1n[n+](-c2ccccc2)c(-c2c(Cl)cccc2Cl)s1	-	-	-	-	-	-	-	-	Mdm2 MdmX conf=98
Cc1noc(C)c1C(=O)N1CCC1(C)C(=O)NS(=O)(=O)c1cccc(F)c1 (stereo not drawn)	0	0	0	0	0	-	-	-
Cc1nc2cc(-c3ccccc3)nn2c(C)c1CCC(=O)N1CCN(c2ccccc2)CC1	0	0	0	0	69	-	79	53
O=C(O)c1ccc(NC2=C(Cl)C(=O)c3ccccc3C2=O)cc1	-89	92	109	95	94	96	-	-	Mdm2 MdmX conf=101
COc1cc(C2C=C(c3cccs3)Nc3ncnn32)cc(OC)c1OC (stereo not drawn)	0	0	0	0	0	0	-	-
Oc1cccc(Nc2nc(N3CCOCC3)nc(N3CCOCC3)n2)c1	0	0	0	0	49	0	0	76
CC(OC(=O)c1ccc(S(C)(=O)=O)c([N+](=O)[O-])c1)C(=O)NC1C2CC3CC(C2)CC1C3 (stereo not drawn)	0	95	95	98	93	-	87	100
CCCCCCn1cc(CN2CC(N(C)C)CS2(=O)=O)nn1 (stereo not drawn)	-	-	-	-	0	-	-	-
Cc1ccc(C(=O)Nc2c(C)n(C)n(-c3ccccc3)c2=O)cc1	0	0	0	0	0	0	-	-
Cc1cc(C)c(S(=O)(=O)N2CCN(C(=O)C(C)Cn3cncn3)CC2)c(C)c1 (stereo not drawn)	0	0	0	0	0	0	-	-
c1ccn2cc(-c3ccc4c(c3)OCCO4)nc2c1	0	0	0	0	0	0	-	-
Cc1ccccc1NC(=O)Nc1nc(CN)cs1	0	0	0	0	0	-	-	-
Fc1ccc(/C=C2\CCCC3=C2Nc2ncnn2C3c2ccc(F)cc2)cc1 (stereo not drawn)	0	80	91	97	86	88	0	66
CCOC(=O)CNC(=O)C(CC(N)=O)NC(=O)OC(C)(C)C (stereo not drawn)	0	0	0	-	0	-	-	-
O=C1C=CC(O)(c2cc(=O)c3c(O)cc(O)cc3o2)C=C1	-52	75	84	97	94	80	92	103
CCCC(=O)Nc1nc(C)c(-c2csc(Nc3ccc(Cl)cc3)n2)s1	0	0	0	0	0	0	-	-
Cc1ccc(C(=O)Nc2nnc(S(=O)(=O)N3CCC(C)CC3)s2)cc1	0	0	0	0	0	0	-	-
COCC(=O)Nc1cc(C)cn(Cc2ccccc2Cl)c1=O	0	0	0	0	0	0	-	-
SMILES	KKLEB cytotox	CF NFkB inh	Peg3 promoter	Shn3 inh set2	HIF-2a inh	TRPM1 prom inh	HIF-2a inh conf	HIF-1a cs	others
CCOc1ccc(CCN2C(=O)C(=O)N([C@@H](Cc3ccccc3)CN3CCC[C@H]3CN3C(=O)C(=O)NC[C@@H]3Cc3ccccc3)C[C@@H]2CC(C)C)cc1	-	-	-	-	48	-	0	103
CC(C)(C)NC(=O)CSc1nc(O)cc(=O)[nH]1	0	0	0	0	41	0	0	0
CC(=O)/C=C\c1cn(-c2ncc(C(F)(F)F)cc2Cl)c2ccccc12	0	0	0	0	61	0	0	0
CCN1CCN(Cc2c(O)ccc3c2O/C(=C\c2ccccc2)C3=O)CC1	0	0	0	0	0	0	-	-
C=CCn1cccc(/C=C/C(=O)c2ccc(C(C)(C)C)cc2)c1=S	-52	0	102	0	70	0	61	105
CC(C)(C)OC(=O)N1CCc2onc(-c3ccc(Cl)cc3)c2C1=O	0	0	0	0	0	-	-	-
Cc1nnc(SCC(=O)Nc2ccc([N+](=O)[O-])cc2)n1CC1CCCO1 (stereo not drawn)	0	0	0	0	0	0	-	-
COC(=O)c1cc(OC)nc2ccc(Br)cc12	0	0	0	0	0	0	-	-
CC(=O)N/N=C\c1cccc(OC/C=C/c2ccccc2)c1	0	0	0	0	48	0	56	0
COc1ccc(/C=C\C(=O)c2c(O)ccc3c(C)cc(=O)oc23)cc1OC	0	0	0	0	55	0	0	85
Cc1ccc(NC(=S)/C(C#N)=C2/Nc3ccccc3S2)cc1	0	0	0	0	68	-	0	56
CN(C)Cc1c(O)ccc2c1O/C(=C\C=C\c1ccccc1)C2=O	0	0	0	0	0	93.0	-	-	Mdm2 MdmX conf=0
COc1cc(/C=C(/C#N)c2nc3ccccc3[nH]2)ccc1OCC(=O)Nc1ccccc1C(C)C	0	0	0	0	0	0	-	-	Mdm2 MdmX conf=101
CC1CC(C)CN(CC(O)COCc2ccccc2F)C1 (stereo not drawn)	0	0	0	0	0	0	-	-
CN(C)S(=O)(=O)c1ccc(SCC(=O)Nc2cccc(S(=O)(=O)N3CCCC3)c2)nc1	0	0	0	0	0	0	-	-
